The target of the first assay is EMILIN2. Description: pooled miR-30 sensor sort-seq; sequence = guide strand. Particulars: shRNA.
TAGGTCTGAAGTTCACTCGATA showed a sensor-assay potency score (higher = more potent) of -0.326. Still for that read-out and setting: for TTTATTGACACTCCCTGTCTTT the value was -0.458; for ATAGTCATCACACTGCTGCTGG, 0.195; for TAGAGTTTTTACAACTATCTAT, -0.151. Sequence AACAACTTGAACTTTGTCCTTC registered a sensor-assay potency score (higher = more potent) of 0.591. With TTGACCAATGTCACCATTCTTT, the sensor-assay potency score (higher = more potent) is -0.477.

In a further assay the target is EMP1. Described as above. Conditions: shRNA.
In the case of ATTCGCATAATGACTAGTGTAG, the sensor-assay potency score (higher = more potent) was -0.191. On the same count and under the same terms, for ATAATGACTAGTGTAGATGGAC the value was -0.252; for TCACTGGCATATGACAGGCTGT, -1.18; for TACAGTTTTTCCAAAGACCTAC, -0.739.

For the sequence ATAATAACAGTAGCGATGTGGA, the sensor-assay potency score (higher = more potent) was -0.819. On to TAGCCGTGGTGATACTGCGTTC, for which the sensor-assay potency score (higher = more potent) is -1.37. For the sequence TTGGAAACCAACCAGACATTGG, the sensor-assay potency score (higher = more potent) was -0.971. Turning to TACTGATGCATCTACCGTATTG, the sensor-assay potency score (higher = more potent) is -1.81. Still for that read-out and setting: for TGATGCATCTACCGTATTGGAA the value was -0.931; for TACCGTATTGGAAACCAACCAG, -0.163; for TTGAGGGCATCTTCACTGGCAT, -0.461. Still for that read-out and setting: then AATGGTGCTAACAAATAGCATA, with -1.39; and TTCGCATAATGACTAGTGTAGA, with -1.4; and ATAGCATAATAACAGTAGCGAT, with -1.69. In turn, ACCGTATTGGAAACCAACCAGA gave a sensor-assay potency score (higher = more potent) of -1.97. ATCTACCGTATTGGAAACCAAC returned a sensor-assay potency score (higher = more potent) of -1.95. The same measure, in the same setting: then TATTGGAAACCAACCAGACATT, with -1.22; and TAGCATAATAACAGTAGCGATG, with -1.5; and TTCACTGGCATATGACAGGCTG, with -0.108. On the same count and under the same terms, then ATAGCCGTGGTGATACTGCGTT, with -0.125. Same read-out and setting: for TTTTTCCAAAGACCTACTGATG the value was -1.45. The sequence TAGTGTAGATGGACACCCCCAC had a sensor-assay potency score (higher = more potent) of -0.261. Same read-out and setting: then AATAGCATAATAACAGTAGCGA, with 0.0884.

The record behind these values is the OligoGym collection.
Further: reference of the scale not given here.
